SARS PLP yeast: blocks SARS-CoV papain-like protease in a yeast assay. S. cerevisiae expressing SARS-CoV PLpro, growth rescue. Potency, µM (top dose mostly 32.9 µM), inactives show top-dose activity, positive = growth rescue, hits mostly activators. hit rate 0.19% among 330,000; note: potency is the fitted concentration of half-maximal effect; 0% is about no effect; nearly all actives have a fitted effect of over 55% in size
Pf growth 48h: inhibits P. falciparum growth in the first generation, 48 h | P. falciparum luciferase growth in erythrocytes, 48 h | Potency, µM (doses to about 28.7 µM), inactives show top-dose activity change, negative = inhibition, usual class: inhibitors | hit rate 5.9% among 310,000; active = well fitted inhibition curve with a large enough effect; inconclusive = small, poorly fitted or top-dose-only effect, or another doubt; inactive = no such curve, though single readings can be large or run the other way; note: potency is the fitted concentration of half-maximal effect; % is set by controls: 0 for no effect and ±100 for the full control effect
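Growth was read as firefly luciferase luminescence after a 48 h, 37 C, 5% CO2 exposure of compounds to reporter-bearing P. falciparum cultures (0.1% parasitemia, 2% hematocrit final) in Albumax-supplemented RPMI 1640.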
Shiga toxin inh: inhibitors of Shiga toxin in Vero cells | Vero cells, Shiga toxin protein synthesis inhibition reporter | AID 2315 | inhibition, % at 38.7 µM | hit rate 9.2% among 290,000; in the data active = inhibition mostly above about 28%, no sharp cut-off; inactive = mostly below about 43%; note: 0% is about no effect
NS1 function inh: blocks influenza NS1 protein function | Potency, µM (doses to about 46.1 µM), for the others: at the top dose activity, positive = more growth | hit rate 0.4% among 270,000; note: potency is the fitted concentration of half-maximal effect; actives are rising curves; nearly all actives have a fitted effect of over 50% in size
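In this qHTS, NS1 from influenza A is expressed in budding yeast, where it slows growth. Cells are switched from glucose to 2% galactose medium (pH 6.0, -URA), treated with compound, and growth recovery is read at OD600.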
Pf growth 96h: inhibits malaria parasite growth, 96 h | P. falciparum luciferase reporter growth, 96 h | hit rate 6.9% among 320,000 | Potency, µM (top dose mostly 28.7 µM), inactives show at the top dose activity change, negative = inhibition, actives largely listed as inhibitors; active = well fitted inhibition curve with a large enough effect; inconclusive = small, poorly fitted or top-dose-only effect, or another doubt; inactive = no such curve, though single readings can be large or run the other way; note: potency is the fitted concentration of half-maximal effect; % is set by controls: 0 for no effect and ±100 for the full control effect
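P. falciparum expressing integrated firefly luciferase grown in erythrocytes (2% hematocrit, 0.05% parasitemia final) with compounds for 96 hours at 37 C, 5% CO2. Growth inhibition read as loss of luminescence after adding luciferase detection reagent.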
Cycloheximide cs: counter-screen for Shiga toxin inhibitors: cycloheximide protein synthesis inhibition | hit rate 12% among 300,000 | max response, % | cell reporter, cycloheximide protein synthesis inhibition counterscreen; in the data active = max response mostly above about 13%, no sharp cut-off; inactive = mostly below about 14%; note: read at 38.3 µM for the half of the compounds with a filed dose; 0% is about no effect
* marks the source's active call; other numbers are inactive results; i = inactive; ? = inconclusive; · = no result shown; [ ] = another dose, or the depositor's remark. Rows were chosen to be rich in hits. Some 21% of all compounds tested hit in one or more screens of this group. Unless noted, calls come from the whole dose curve.

SMILES | SARS PLP yeast | Pf growth 48h | Shiga toxin inh | NS1 function inh | Pf growth 96h | Cycloheximide cs
CCOC(=O)c1c(CSc2ccccc2)oc2cc(Br)c(O)c(CN(C)C)c12 | 0% | 2.6µM* | -13 | 5% | ? | -3
Fc1cccc(NC(=S)N2CCc3ccccc32)c1 | 1% | 28% | 36 | 12% | -10% | 31
N#C/C(=C\c1cccnc1)C(=O)NC1CCCCC1 | -46% | 10µM* | -5 | -29% | ? | 1
CC(=O)NC(CC(=O)OCC(=O)c1ccc(NC(=O)CC(C)C)cc1)c1ccccc1 (stereo not given) | -11% | ? | · | · | -11% | ·
CCOC(=O)C(Cc1ccc(O)cc1)NC(=O)CNC(=O)C1CCCN1C(=O)OC(C)(C)C (stereo not given) | 4% | -41% | -18 | · | 18% | -14
O=C(Nc1ccccc1-c1ccccc1NC(=O)c1ccco1)c1ccco1 | 9% | 10µM* | -5 | -16% | ? | -3
O=C1CC(SCc2nc3ccccc3[nH]2)C(=O)N1c1ccc(F)cc1 (stereo not given) | -36% | 11% | 18 | -56% | · | 5
COc1ccc(NC(=O)/C=C/c2ccc(Br)o2)cn1 | 0% | 63% | 86* | · | 9% | 20*
Cc1cc(NC(=O)CSCC(=O)Nc2ccc(C)c(C)c2)no1 | 0% | -10% | · | · | -34% | ·
Cc1ccc2c(ccc[n+]2CC(=O)c2ccccc2)c1 | ? | 15µM* | -7 | -9% | -5% | -2
NC1=NC(=O)/C(=C/c2cccc(F)c2)S1 | 2% | 4% | -6 | 1% | 0% | -2
CC(=C/c1ccccc1)/C=C1/SC(N2CCOCC2)=NC1=O | -10% | 27% | 30* | -144% | -14% | 23*
Cn1c(Cn2nnc3ccccc32)nnc1SCC(=O)Nc1nccs1 | 13% | -7% | -3 | -2% | 40% | 5
Cc1ccc(S(=O)(=O)N(C)C)cc1NC(=O)CSc1nnc(C2CC2)n1C1CC1 | 3% | ? | · | · | -16% | ·
CCOc1cc2[nH]c(=O)n(Cc3ccc(C(=O)NCCOC)cc3)c(=O)c2cc1OCC | 9% | ? | -10 | 11% | ? | 2
COc1ccc(-c2nnn(CC(=O)NCCc3ccc(OC)c(OC)c3)n2)cc1 | -1% | -7% | -2 | -1% | 49% | -3
O=C(Nc1ccc(S(=O)(=O)Nc2nccs2)cc1)/C(=C/c1ccccc1Cl)NC(=O)c1ccccc1 | 0% | 12% | -17 | ? | 16% | -2
S=c1nc(-c2ccccc2)[nH]c2ccccc12 | 2% | -12% | -11 | · | ? | 15
O=C(Cn1c(=S)[nH]c2ccccc21)c1ccccc1 | -2% | 11% | 8 | 23% | 75% | -2
CCCCOC(=O)c1ccc(S(N)(=O)=O)o1 | -21% | 11% | -14 | 8% | ? | 11*
Cc1ccccc1OC1C(=O)N(Cc2ccc3c(c2)OCO3)C1c1sccc1C (stereo not given) | -4% | ? | -14 | 9% | 13µM* | -2
COc1ccc(C(=O)CCC(=O)O)cc1 | 3% | · | 21 | -7% | ? | -1
COc1cccc(NC(=O)CN(C)C(=O)c2ccc(-c3cccc(C(F)(F)F)c3)o2)c1 | 3% | 0.33µM* | · | · | 0.26µM* | ·
O=Cc1ccnc(-c2ccc(OC(=O)c3ccco3)cc2)n1 | -5% | 26% | 10 | · | 109% | 14
O=c1c2oc3ccccc3c2ncn1Cc1ccc(F)cc1 | 1% | ? | 13 | · | ? | 16
SMILES | SARS PLP yeast | Pf growth 48h | Shiga toxin inh | NS1 function inh | Pf growth 96h | Cycloheximide cs
O=C(Nc1sc2c(c1C(=O)O)CCCC2)c1ccc(Cl)cc1 | -31% | 56% | 29 | -82% | -8% | 19*
CN1CCN(c2ccc(S(=O)(=O)N3CCCCC3)cc2NC(=O)CSCc2ccccc2)CC1 | -1% | ? | 2 | 1% | ? | -3
O=c1[nH]cccc1-c1nc2ccccc2[nH]1 | -1% | -23%[0.00184 µM] | 55* | 2% | 100% | 21*
Cc1nc(NC2=NCN(Cc3ccco3)CN2)nc2ccccc12 | 8% | -20% | -15 | 0% | 1.9µM* | -1
COc1cccc(NC(=O)CN(C)C(=O)C(CCSC)NC(=O)c2ccco2)c1 (stereo not given) | -5% | -23% | · | · | -18% | ·
CN1[C@@H]2CC[C@H]1CC(OC(=O)C(O)c1ccccc1)C2 (stereo not given in full) | · | -10% | · | · | 2% | ·
CC(C)CC(=O)N1CCN(Cc2ccccc2Cl)CC1 | 7% | 30% | · | 8% | 159% | -2
CN1CCC(=NNC(=O)C(=O)Nc2ccccc2)CC1 | -3% | 20% | 25* | -13% | 79% | 24*
O=C(NCCCN1CCOCC1)c1sc2ccccc2c1Cl | 0% | 29% | 47* | -2% | -5% | 39*
CCN(CC)S(=O)(=O)c1ccc2oc(C(=O)N3CCCCCC3)c(C)c2c1 | -6% | 13µM* | -16 | -41% | -5% | -2
COc1ccc(C(C)=O)cc1COC(=O)C1CC(=O)N(Cc2ccccc2)C1 (stereo not given) | -5% | 2% | -4 | -5% | 21% | -3
CC1CCCC/C1=N\NC(=S)NCCc1ccccc1 (stereo not given) | 3% | 31% | 98* | · | -5% | 44*
Cc1ccc2c(c1)N(CC(=O)NCc1cccs1)C(=O)C(C)O2 (stereo not given) | 1% | 4% | 12 | -1% | 18% | -3
Cc1ccc(C(=O)OCC(=O)NC2CC2)s1 | 2% | · | · | · | · | ·
O=C(Nc1ccc(Br)cc1)N1CCCCCC1 | ? | 70% | 98* | 17% | 0% | 55*
CC(C)CC(=O)Nc1nnc(S(=O)(=O)Nc2ccccc2)s1 | 0% | -3% | -1 | -3% | 43% | -2
COC(=O)CSc1nc2ccccc2o1 | 7% | -8% | 15 | -4% | -12% | -3
Cc1cccc(OCCCC(=O)NNC(=O)c2ccccn2)c1 | -1% | 2.3µM* | · | · | 1.7µM* | ·
Fc1ccccc1OCCCCCCN1CCCC1 | -2% | -29% | 42 | 0% | -9% | 17*
Cc1ccnc(NS(=O)(=O)c2ccc(-n3cccn3)cc2)c1 | 5% | 47% | -9 | 8% | 10µM* | -2
CCOC(=O)C1CCN(S(=O)(=O)c2c(Cl)ccc3nonc23)CC1 | -29% | -23% | 2 | -40% | 2.3µM* | 10
Cc1cccc(C2(c3cccc(C)c3)CC2C(=O)Nc2ccc([N+](=O)[O-])cc2O)c1 (stereo not given) | -7% | 2.1µM* | -2 | 6% | ? | 1
COCCN1C(=O)c2cc(C(=O)Nc3ccc(OC)c(OC)c3)ccc2C1Nc1ccc(OC)c(OC)c1 (stereo not given) | 0% | ? | 16 | · | -6% | 5
